Assay results as given in the supplement of paper PMC13380429.

Key:
[1] = test system: Vero E6 infected with SARS-CoV-2; assay: morphology score (similarity to uninfected cells); higher = more like uninfected cells; conditions: 24 h
[2] = test system: Vero E6 infected with SARS-CoV-2; assay: SARS-CoV-2 infection rate relative to infected DMSO; higher = more infection, active = 60 or less; conditions: 24 h

Compound	morphology score [1]	SARS-CoV-2 infection rate [2]
COc1cc(C[C@H](C)[C@H](C)Cc2ccc3c(c2)OCO3)ccc1O [macelignan] (10 µM)	0.185	102% (inactive)
CCCC(CCC)C(=O)NCC(N)=O [valrocemide] (10 µM)	0.062	108% (inactive)
Cc1cc(C)n(-c2cccc([C@H](CC(=O)O)CN3CC[C@@H](CCc4ccc5c(n4)NCCC5)C3)c2)n1 [integrin-antagonist-1] (10 µM)	-0.102	111% (inactive)
Oc1ccc2ccccc2c1Cc1c(O)ccc2ccccc12 (10 µM)	0.0699	104% (inactive)
COC(=O)C1=C(C)NC(C)=C([N+](=O)[O-])[C@@H]1c1ccccc1C(F)(F)F (racemic) (10 µM)	0.192	91.8% (inactive)
CC(C)(C)c1ccc(S(=O)(=O)NCc2ccc(C(=O)Nc3cccnc3)cc2)cc1 (0.833333 µM)	0.0631	107% (inactive)
Nc1nccs1 [aminothiazole] (10 µM)	0.0165	104% (inactive)
C[C@@H]1CC[C@H]2[C@@H](C)C(=O)O[C@@H]3O[C@@]4(C)CC[C@@H]1[C@]32OO4 [artemisinin] (10 µM)	-0.0301	106% (inactive)
CCOC(=O)CCC(=O)O[C@H]1[C@H](O[C@@H]2[C@@H](C)[C@H](O[C@H]3C[C@@](C)(OC)[C@@H](O)[C@H](C)O3)[C@@H](C)C(=O)O[C@H](CC)[C@@](C)(O)[C@H](O)[C@@H](C)C(=O)[C@H](C)C[C@@]2(C)O)O[C@H](C)C[C@@H]1N(C)C [erythromycin-ethylsuccinate] (10 µM)	-0.215	118% (inactive)
CCC(C)CCCC(=O)N[C@@H](CCN)C(=O)N[C@H](C(=O)N[C@@H](CCN)C(=O)N[C@H]1CCNC(=O)[C@H]([C@@H](C)O)NC(=O)[C@H](CCN)NC(=O)[C@H](CCN)NC(=O)[C@H](CC(C)C)NC(=O)[C@@H](CC(C)C)NC(=O)[C@H](CCN)NC1=O)[C@@H](C)O (stereo not given in full) [colistin] (10 µM)	0.134	96.2% (inactive)
COc1cc2nc(C3CC3)nc(N3CCN(c4ccccc4OC)CC3)c2cc1OC (0.833333 µM)	0.157	99% (inactive)
CC(=O)OCC(=O)[C@H]1CC[C@H]2[C@@H]3CCC4=CC(=O)CC[C@]4(C)[C@H]3CC[C@]12C [deoxycorticosterone-acetate] (10 µM)	-0.0375	102% (inactive)
CCN1CCN(c2cc(-c3ccc(F)cc3)c3c(n2)CCCCCC3)CC1 [blonanserin] (10 µM)	0.248	107% (inactive)
O=C1NC(O)CCN1[C@@H]1O[C@H](CO)[C@@H](O)[C@H]1O (stereo not given in full) [tetrahydrouridine] (10 µM)	0.167	103% (inactive)
CCCC(O)C(CC)CO (stereo not given) [2-ethyl-1,3-hexanediol] (0.833333 µM)	-0.095	116% (inactive)
Sc1ncnc2nc[nH]c12 [mercaptopurine] (0.833333 µM)	0.0241	108% (inactive)
Nc1ncnc2c1c(-c1cnc3[nH]ccc3c1)nn2C1CCCC1 (10 µM)	-0.0498	114% (inactive)
C[C@@H](O)[C@H](N)C(=O)N1CCC[C@H]1C(=O)N1CCC[C@H]1C(=O)N[C@H](C(N)=O)[C@@H](C)O [rapastinel] (10 µM)	-0.00969	94% (inactive)
COc1cc(C=O)ccc1O [vanillin] (10 µM)	0.0882	104% (inactive)
CCC1(c2ccccc2)C(=O)NCNC1=O [primidone] (10 µM)	0.097	102% (inactive)

Compound	morphology score [1]	SARS-CoV-2 infection rate [2]
C=CCN1CC[C@]2(C)c3cc(O)ccc3C[C@H]1[C@H]2C (10 µM)	0.112	102% (inactive)
O=C(NCC1CCOCC1)c1cnc(Nc2ccc(Cl)cc2Cl)nc1C(F)(F)F (10 µM)	0.326	96% (inactive)
CC1=C(C(=O)O)N2C(=O)[C@@H](NC(=O)[C@H](N)c3ccc(O)cc3)[C@H]2SC1 [cefadroxil] (10 µM)	-0.016	108% (inactive)
Cc1cc(C)c(S(=O)(=O)Nc2cccc(C(F)(F)F)c2)c(C)c1 (10 µM)	0.152	108% (inactive)
CC(C)(O)CC(=O)NCCn1ccc2ncnc(Nc3ccc(Oc4cccc(C(F)(F)F)c4)c(Cl)c3)c21 (10 µM)	-0.138	114% (inactive)
CNCC(=O)O [sarcosine] (10 µM)	0.0271	108% (inactive)
CCOP(=S)(OCC)Oc1ccc2c(C)c(Cl)c(=O)oc2c1 [coumophos] (10 µM)	-0.0715	110% (inactive)
CC(C(=O)O)c1ccc(N2Cc3ccccc3C2=O)cc1 (stereo not given) [indoprofen] (10 µM)	-0.106	110% (inactive)
C=CC[C@@H]1/C=C(\C)C[C@H](C)C[C@H](OC)[C@H]2O[C@@](O)(C(=O)C(=O)N3CCCC[C@H]3C(=O)O[C@H](/C(C)=C/[C@@H]3CC[C@@H](O)[C@H](OC)C3)[C@H](C)[C@@H](O)CC1=O)[C@H](C)C[C@@H]2OC [tacrolimus] (10 µM)	0.199	93% (inactive)
Cc1oc(-c2ccccc2)nc1CCOc1ccc(CC2SC(=O)NC2=O)c2sccc12 (stereo not given) [edaglitazone] (10 µM)	0.29	90.5% (inactive)
OC(CN1CCN(c2cccc(Cl)c2)CC1)C(c1ccccc1)c1ccccc1 (stereo not given) (10 µM)	-0.0067	96.5% (inactive)
CN(C)CCC=C1c2ccccc2C=Cc2ccccc21 [cyclobenzaprine] (10 µM)	0.228	78% (inactive)
CN1[C@H]2C[C@H](OC(=O)[C@H](CO)c3ccccc3)C[C@@H]1[C@@H](O)C2 [anisodamine] (10 µM)	-0.00951	116% (inactive)
Oc1cc(O)c2c(c1)O[C@H](c1ccc(O)c(O)c1)[C@@H](O)C2 [cianidanol] (10 µM)	-0.0417	110% (inactive)
CS(=O)(=O)c1ccc(C2=C(c3ccccc3)C(=O)OC2)cc1 [rofecoxib] (10 µM)	0.0705	96.5% (inactive)
CC(C)S(=O)(=O)NC[C@H](C)c1ccc(-c2ccc(CCNS(C)(=O)=O)cc2)cc1 [mibampator] (10 µM)	0.146	93% (inactive)
CC(=O)Oc1ccc(C(c2ccc(OC(C)=O)cc2)c2ccccn2)cc1 [bisacodyl] (10 µM)	0.261	85.5% (inactive)
Cn1c(NC[C@@H](N)Cc2ccccc2)nc(-c2ccncc2)c(-c2ccc3ccccc3c2)c1=O (10 µM)	0.653	35% (active)
Clc1ccc(C(c2ccc(Cl)cc2)C(Cl)(Cl)Cl)cc1 (10 µM)	0.0848	106% (inactive)
CCN(C(=O)c1c(O)c2c(Cl)cccc2n(C)c1=O)c1ccccc1 [laquinimod] (10 µM)	0.168	99% (inactive)

Compound	morphology score [1]	SARS-CoV-2 infection rate [2]
COc1ccc(C(=O)/C(Cc2cc(OC)c(OC)c(OC)c2)=C(\C(=O)O)c2ccc3c(c2)OCO3)cc1 (10 µM)	0.489	69% (inactive)
O=C(/C=C/c1cccc(F)c1)NC1CC1 [cinflumide] (10 µM)	-0.00378	110% (inactive)
CN(C)Cc1cccc(N/C(=C2\C(=O)Nc3cc(C(N)=O)ccc32)c2ccccc2)c1 (10 µM)	-0.132	120% (inactive)
Cc1ccc(NCCCc2ccccc2)c(N)c1 [NFKB-activation-inhibitor-II] (10 µM)	0.238	102% (inactive)
C[C@@H]1CC[C@H]2C(C)(C)[C@H]3C[C@@]12CC[C@@]3(C)O [cedrol] (10 µM)	0.0579	95.5% (inactive)
O=C(O)C1=C[C@@H](O)[C@@H](O)[C@H](O)C1 [shikimic-acid] (10 µM)	0.0235	108% (inactive)
N[C@@H]1CN(c2c(F)cc3c(=O)c(C(=O)O)cn([C@@H]4C[C@@H]4F)c3c2Cl)CC12CC2 [sitafloxacin] (10 µM)	-0.0334	106% (inactive)
CCCCCCCCCCCCCCCCCCCCCCCCCCCCO [1-octacosanol] (10 µM)	0.118	100% (inactive)
C[n+]1ccccc1C=NO [pralidoxime] (10 µM)	-0.226	116% (inactive)
Oc1cccc(Nc2ncc(F)c(Nc3cccc(O)c3)n2)c1 (0.833333 µM)	0.183	100% (inactive)
CN1CCN(c2nc3ccccc3nc2Cl)CC1 (10 µM)	0.162	102% (inactive)
COc1cc(OC)c(OC)cc1C=O [asaraldehyde] (10 µM)	-0.0171	110% (inactive)
CCC(=O)O[C@]1(C(=O)CO)CC[C@H]2[C@@H]3CCC4=CC(=O)CC[C@]4(C)[C@H]3CC[C@@]21C (10 µM)	0.188	102% (inactive)
CCN1CCC[C@H]1CNC(=O)c1c(O)c(Cl)cc(Cl)c1OC [raclopride] (10 µM)	0.124	104% (inactive)
Cc1nnc(C[C@@H]2C=C(c3ccc(Cl)cc3)c3ccccc3-n3c(C)nnc32)o1 (0.833333 µM)	-0.106	108% (inactive)
CN1[C@@H]2CC[C@H]1C[C@@H](OC(c1ccccc1)c1ccccc1)C2 [benztropine-mesylate] (10 µM)	0.481	84.5% (inactive)
CC(=O)N[C@@H](CCC(N)=O)C(=O)O [aceglutamide] (10 µM)	-0.137	105% (inactive)
CN(C)Cc1cccc(N=C(c2ccccc2)c2c(O)[nH]c3cc(C(=O)N(C)C)ccc23)c1 (10 µM)	-0.271	112% (inactive)
O=C(O)CCCCCCNC1c2ccccc2CCc2ccccc21 [amineptine] (10 µM)	0.118	105% (inactive)
CNC(=O)c1c(I)c(C(=O)NCC(=O)Nc2c(I)c(C(=O)O)c(I)c(C(=O)NCCO)c2I)c(I)c(N(C)C(C)=O)c1I [ioxaglic-acid] (10 µM)	0.0564	104% (inactive)
